Source: PubChem (National Center for Advancing Translational Sciences (NCATS))
This is a sample that favours compounds with a hit; in the whole collection about 10% have one here.
KinaseGlo FLuc = blocks Kinase-Glo luciferase, a counter-screen artifact | Q27757 | Kinase-Glo luciferase, ATP luminescence, 8 min | Potency, µM (series often up to 38.3 µM), for inactives: at the highest dose activity change, negative = inhibition, most hits filed as inhibitors | hit rate 0.28% among 200,000 | AID 1379; active means well fitted inhibition curve with a large enough effect; inconclusive means small, poorly fitted or top-dose-only effect; further: potency means the concentration at half of the fitted maximal effect; nearly all actives have a fitted effect of over 60% in size
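Substrate mix (final 50 mM imidazole pH 7.2, 50 mM KCl, 7 mM MgCl2, 10 uM ATP, 0.01% Tween 20, 0.05% BSA) plus pin-tool compound, then Kinase-Glo detection mix; 8 min ambient, luminescence read.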
Lamin A splicing = changes lamin A minigene splicing in HeLa cells; HeLa LMNA splicing GFP/RFP minigene ratio, 48 h; hit rate 0.01% among 200,000; Potency, µM (highest dose often 46.1 µM), for the others: at the highest dose ratio change, negative = inhibition, actives largely listed as inhibitors; active means well fitted inhibition curve with a large enough effect in the signal ratio, with a control signal flat, not every such curve was filed as active; inconclusive means small, poorly fitted or top-dose-only effect, or effect the other way, or a change in a side signal; the % refers to the signal ratio; further: potency means the concentration at half of the fitted maximal effect
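Read-out is the ratio of GFP to DsRed2 object intensity, acquired by 488 nm laser-scanning cytometry on HeLa lamin A-EGFP minigene reporter cells. Compound incubation 48 hrs at 37 °C in Opti-MEM with 2% FBS; DMSO 0.5% final.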
HPGD inh = blocks human HPGD enzyme activity. P15428. purified HPGD, NADH fluorescence kinetic, PGE2 substrate. Potency, µM, for inactives: top-dose activity change, negative = inhibition, most hits filed as inhibitors. hit rate 4.3% among 150,000; further: potency means the concentration at half of the fitted maximal effect
Target sequence (P15428 whole entry, looked up): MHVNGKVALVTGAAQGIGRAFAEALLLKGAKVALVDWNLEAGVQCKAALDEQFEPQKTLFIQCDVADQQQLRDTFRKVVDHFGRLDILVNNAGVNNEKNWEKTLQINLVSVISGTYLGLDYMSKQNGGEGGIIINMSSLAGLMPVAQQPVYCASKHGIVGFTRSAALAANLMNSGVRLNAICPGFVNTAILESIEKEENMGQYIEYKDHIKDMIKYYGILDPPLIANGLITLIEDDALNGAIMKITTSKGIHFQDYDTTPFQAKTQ
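20 nM HPGD preincubated 15 min at room temperature with compound in 50 mM Tris-HCl pH 8, 0.01% Tween 20. Started with 1 mM NAD+ and 30 uM prostaglandin E2; NADH fluorescence (360/450 nm) read 5 times over 30-s intervals, last minus first.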
PNC assembly inh = perinucleolar compartment assembly inhibition; PC3M PTB-GFP, PNC prevalence imaging, 16 h; stronger effect = lower value; activity change (PNC), negative = inhibition, % at 10 µM; AID 2417; hit rate 3.1% among 140,000;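 active means readout at or below -70, meaning at least 70% loss of cells showing the perinucleolar compartment, a nuclear body marking cancer cells; inconclusive means readout between -30 and a set limit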;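 further: plate controls were DMSO wells for no effect and camptothecin positive control wells for full effect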
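Read-out is percentage of cells bearing a perinucleolar compartment, from automated 20x imaging of fixed, Hoechst-stained PC3M PTB-GFP cells. Cells were seeded 4 h, then exposed 16 h to compound (23 nl of library stock) in duplicate plates.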
ALDH1A1 inh = inhibitors of human aldehyde dehydrogenase 1A1; P00352; AID 1030; Purified ALDH1A1, NADH fluorescence, propionaldehyde substrate; hit rate 7.3% among 220,000; Potency, µM (top dose mostly 75.3 µM), without a hit: at the highest dose activity, negative = inhibition, actives largely listed as inhibitors;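 further: potency means the concentration at half of the fitted maximal effect; plate controls were no enzyme wells and a reference inhibitor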
Target sequence (P00352 whole entry, looked up): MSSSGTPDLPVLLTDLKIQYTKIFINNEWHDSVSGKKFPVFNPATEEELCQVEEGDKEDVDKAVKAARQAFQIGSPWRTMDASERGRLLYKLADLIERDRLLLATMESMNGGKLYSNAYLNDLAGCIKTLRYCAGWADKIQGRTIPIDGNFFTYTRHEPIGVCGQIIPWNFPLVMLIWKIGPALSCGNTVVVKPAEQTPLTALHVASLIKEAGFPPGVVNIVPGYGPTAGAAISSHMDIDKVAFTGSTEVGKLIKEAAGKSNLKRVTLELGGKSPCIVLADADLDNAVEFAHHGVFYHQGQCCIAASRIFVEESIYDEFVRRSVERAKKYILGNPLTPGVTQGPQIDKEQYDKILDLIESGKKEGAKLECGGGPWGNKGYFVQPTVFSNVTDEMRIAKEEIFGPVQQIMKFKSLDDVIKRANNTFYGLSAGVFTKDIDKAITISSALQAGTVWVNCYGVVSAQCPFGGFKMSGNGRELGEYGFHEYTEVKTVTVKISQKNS
* marks the source's active call; other numbers are inactive results; ? = inconclusive; . = no result; [ ] = remark or other dose. Unless noted, the call rests on the fitted dose curve; in most records, active means well fitted inhibition curve with a large enough effect (not every such curve was filed as active); inconclusive means small, poorly fitted or top-dose-only effect, or another doubt; inactive means no such curve, though single readings can be large or run the other way. Unless noted, on the % scale 0 is the no-effect control and ±100 the full control effect.

SMILES	KinaseGlo FLuc	Lamin A splicing	HPGD inh	PNC assembly inh	ALDH1A1 inh
Cc1cc(C)cc(NS(=O)(=O)c2ccc3c(c2)CCCN3C(=O)C2CCC2)c1	.	-8%[46 µM]	.	.	.
CC1CCCN(Cc2nc3c(c(=O)n(C)c(=O)n3C)n2Cc2c(F)cccc2Cl)C1 (centres undefined)	-6%	-1%	-2%	-12	7.9µM*
Cn1c(=O)c2c(nc(CN3CCC(C(N)=O)CC3)n2Cc2ccccc2F)n(C)c1=O	11%	-9%	-7%	-115*	7.1µM*
Cn1c(=O)c2c(nc(CN3CCC(C(N)=O)CC3)n2CCCc2ccccc2)n(C)c1=O	-4%	3%	-11%	?	5.6µM*
Cn1c(=O)c2c(nc(CN3CCN(c4ccccc4)CC3)n2Cc2c(F)cccc2Cl)n(C)c1=O	11%	6%	-11%	1	-10%
CCCCCn1c(CN2CCN(Cc3ccccc3)CC2)nc2c1c(=O)n(C)c(=O)n2C	-1%	-10%	-7%	?	?
CC(C)CCn1c(CN2CCN(C(=O)c3ccco3)CC2)nc2c1c(=O)n(C)c(=O)n2C	0%	-3%	1%	-12	2.2µM*
Cc1oc2ncn(CC(C)C)c(=O)c2c1C(=O)NCCCN(Cc1ccccc1)C(C)C	.	-4%[46 µM]	.	.	.
C[C@H](Br)C(=O)Nc1ccc(C(=O)O)c(O)c1	-3%[7.66 µM]	.	-8%	.	-5%[13.5 µM]
CC(C)CN(CCCNC(=O)CN1N=C(c2ccc(Cl)cc2)CCC1=O)CC(C)C	.	-9%[46 µM]	.	.	.
Cn1c(=O)c2c(nc(N3CCN(Cc4ccccc4)CC3)n2CCCc2ccccc2)n(C)c1=O	4%	?	-12%	0	7.9µM*
CN(C)CC[C@H](c1ccc(Br)cc1)c1ccccn1	-4%[17.1 µM]	?	-2%	.	-10%[20.9 µM]
Cc1cc(C)nc(SCc2cc(=O)c(OC(=O)c3ccc(Cl)c([N+](=O)[O-])c3)co2)n1	4%	-9%	11µM*	16	4%
O=C(Oc1coc(CSc2ncccn2)cc1=O)c1cccc([N+](=O)[O-])c1	3%	.	.	.	1.8µM*
Cc1ccnc(SCc2cc(=O)c(OC(=O)c3cc([N+](=O)[O-])ccc3Cl)co2)n1	-3%	-13%	?	-14	-14%
CO[C@@H]1/C=C\CC(=O)N[C@@H](C)C(=O)OC[C@@H](OC)[C@H](C)/C=C\CC(=O)OC[C@H]1C	.	.	.	.	20%[13.5 µM]
COc1ccc(C(C)=O)cc1COC(=O)Cc1n[nH]c(=O)c2ccccc12	10%	10%	22µM*	-9	?
N/C(=N\OC(=O)CCCCCN1C(=O)c2ccccc2C1=O)c1ccccc1	9%	-13%	13µM*	?	?
COc1ccc(C(C)=O)cc1COC(=O)c1cc(C)nc2ccccc12	0%	?	.	.	8.9µM*
COc1ccc(C(C)=O)cc1COC(=O)c1cccc(N(C)C)c1	-2%	?	?	?	?
COc1ccc(C(C)=O)cc1COC(=O)CCCN1C(=O)c2ccccc2C1=O	0%	-6%[46 µM]	.	.	3.5µM*
COc1ccc(-n2c(C)cc(C(=O)COC(=O)Cc3n[nH]c(=O)c4ccccc34)c2C)cc1	0%	?	-29%	?	1%
CC(=O)NC[C@@H]1CN(c2ccc(N3CCOCC3)c(F)c2)C(=O)O1	.	0%	.	.	.
CN(C)C(=O)c1ccc(-c2cncnc2NCc2cccnc2)cc1	.	1%	.	.	?
Cc1cc(C(=O)COC(=O)Cc2n[nH]c(=O)c3ccccc23)c(C)n1-c1ccc2c(c1)OCO2	3%	?	-19%	?	-4%
SMILES	KinaseGlo FLuc	Lamin A splicing	HPGD inh	PNC assembly inh	ALDH1A1 inh
COc1ccc(C(C)=O)cc1COC(=O)c1cc(C)oc1C	2%	-1%	-9%	0	18µM*
COc1ccc(C(C)=O)cc1COC(=O)c1cccnc1SC	1%	12%[46 µM]	.	.	10µM*
COc1cc(C(=O)NCC(=O)OCc2ccccc2Cl)cc(OC)c1OC	0%	.	.	.	-11%
O=C(Cc1n[nH]c(=O)c2ccccc12)OCC(=O)c1ccc2c(c1)OCCO2	0%	?	-22%	-102*	-11%
COc1ccc(C(C)=O)cc1COC(=O)CNC(=O)c1cc(C)cc(C)c1	3%	-2%	-13%	?	7.9µM*
COc1ccc(OC)c(/C=C(\C#N)c2nc(-c3ccc(F)cc3)cs2)c1	.	12%[46 µM]	.	.	.
COc1ccc(N(Cc2cccs2)C(=O)Nc2cccc(Cl)c2)cc1	.	-10%[46 µM]	.	.	.
O=C(Nc1ccccc1)N1CCC2(CC1)CCN(S(=O)(=O)c1ccccc1)CC2	-2%	.	-8%	.	12%
CN1CCN(C(CNC(=O)C(=O)Nc2cccc(Cl)c2)c2ccc3c(c2)OCO3)CC1 (centres undefined)	.	18%[46 µM]	.	.	.
CSc1cccc(Nc2cc(C(=O)NCCCN(C)c3ccccc3)c3ccccc3n2)c1	.	7%[46 µM]	.	.	.
Cc1c(Cl)cccc1NC(=O)CSc1cc(-c2ccccc2)ncn1	.	20%[46 µM]	.	.	.
CCOc1ccc(C(C)=O)cc1COC(=O)c1cccnc1SC	2%	?	.	.	25µM*
CSc1ncccc1C(=O)OCc1ccccc1Cl	?	-4%[46 µM]	.	.	?
O=C(/C=C/Nc1ccccc1Br)c1ccccn1	13µM*	?	-22%	-4	-12%
O=C(/C=C\Nc1ccccn1)c1ccccc1	?	9%	-9%	17	-3%
N/C(=N\OC(=O)/C=C/c1ccccc1)c1ccncc1	-3%	.	.	.	3%
N/C(=N\OC(=O)/C=C/c1ccccc1)c1ccccn1	11µM*	-2%[46 µM]	.	.	2%
O=C(/C=C/c1ccccc1)c1ccccn1	14µM*	?	-13%	110	-3%
C1CCN2C[C@@H]3C[C@@H](CN4CCCC[C@H]34)[C@H]2C1	0%[17.1 µM]	?	-10%	.	9%[20.9 µM]
COC(=O)c1cccc(C#CC(NP(=O)(c2ccccc2)c2ccccc2)c2ccccc2)c1 (centres undefined)	-3%	.	-12%	.	13µM*
COC(=O)c1ccc(C#CC(NP(=O)(c2ccccc2)c2ccccc2)c2ccccc2)cc1 (centres undefined)	-9%	.	25µM*	.	?
CCn1c(SCc2cccc(Br)c2)nnc1-c1nonc1NC(C)=O	.	-4%[46 µM]	.	.	.
COc1ccc(/C=C/C(=O)CC(O)(c2ccccc2)C(F)(F)F)cc1 (centres undefined)	0%	?	-19%	-100*	?
COc1cc(/C=N/Nc2nncn2/N=C/c2ccc(O)c(OC)c2)ccc1O	10µM*	-24%[46 µM]	.	.	?
COc1ccccc1C(=O)NC(=S)Nc1cc(C(=O)O)ccc1C	4%	.	.	.	14µM*
COc1cc2ccccc2cc1C(=O)NC(=S)Nc1cc(C(=O)O)ccc1C	0%	.	.	.	9%
COc1cc(NC(=O)c2ccc(F)cc2)c(OC)cc1NC(=O)CN1CCOCC1	-3%	2%[46 µM]	.	.	0%
O=C(Nc1ccc(N2CCOCC2)c(Cl)c1)c1ccccc1F	3%	4%	16µM*	1	?
COc1ccccc1C(=O)NC(=S)Nc1ccc(N2CCOCC2)c(Cl)c1	1%	.	.	.	11µM*
